PubChem BioAssay (EPA / NIEHS)
Results filed as inconclusive are left out. Active and inactive are the calls of the source. The calls were made as follows: active = hit-call score of the fitted dose curve at least 0.9, where 1 is the maximum; inconclusive = response in the unintended direction; inactive = score below 0.9.

Key:
[1] = ATG_XTT_Cytotoxicity: Cytotoxicity Assessment in the Attagene TRANS-FACTORIAL HepG2 Assay (AID 2283584)
Summary of the method: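 HepG2 cells transiently transfected with GAL4-UAS multiple reporter units, dosed 24 h; cytotoxicity read by XTT as loss of signal versus DMSO baseline.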

[2] = TOX21_p53_BLA_p4_viability: Viability Assessment in the Tox21 HCT-116 p53 Agonism Beta-lactamase Assay, Phase 4 (AID 2283597);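 also: hits lower the luminescence signal meaning cytotoxicity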
Summary of the method: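 4000 HCT116 cells per well; 5 h attachment; compounds from DMSO, 217-fold dilution; 16 h at 37C. Then CCF4-AM, 2 h RT, followed by CellTiter-Glo, 30 min RT, luminescence. Decrease = cytotoxicity.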

[3] = TOX21_p53_BLA_p5_viability: Viability Assessment in the Tox21 HCT-116 p53 Agonism Beta-lactamase Assay, Phase 5 (AID 2283600)
Summary of the method: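 Decreased CellTiter-Glo luminescence denotes lost viability. Exposure: 16 h at 37C, 5% CO2, with compounds from DMSO stocks diluted 217-fold in wells of 4000 cells.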

[4] = target: Cellular tumor antigen p53 (Homo sapiens) (UniProt P04637); experiment: TOX21_p53_BLA_p4_ratio: Tox21 HCT-116 p53 Agonism Beta-lactamase Assay, Ratio, Phase 4 (AID 2283601)
Chain of Cellular tumor antigen p53 (Homo sapiens) (P04637 whole entry, looked up): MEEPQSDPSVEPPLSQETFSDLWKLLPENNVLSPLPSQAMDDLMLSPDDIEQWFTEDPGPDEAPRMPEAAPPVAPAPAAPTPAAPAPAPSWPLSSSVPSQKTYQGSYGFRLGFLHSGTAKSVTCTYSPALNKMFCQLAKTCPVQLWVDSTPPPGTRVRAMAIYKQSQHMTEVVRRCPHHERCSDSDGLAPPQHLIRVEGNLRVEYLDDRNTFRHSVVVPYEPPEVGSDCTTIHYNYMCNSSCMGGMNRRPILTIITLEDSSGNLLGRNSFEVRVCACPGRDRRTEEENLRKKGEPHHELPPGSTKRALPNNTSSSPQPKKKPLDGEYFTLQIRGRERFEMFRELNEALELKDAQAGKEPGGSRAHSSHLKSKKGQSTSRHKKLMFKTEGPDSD
Summary of the method: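 Signal is the blue/green (460nm/530nm) ratio of cleaved versus uncleaved CCF4-AM substrate, read after 2 h substrate loading. Cells were HCT116 carrying the p53-responsive beta-lactamase reporter, dosed 16 h at 37C, 5% CO2; CellTiter-Glo measured in parallel.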

[5] = target: Cellular tumor antigen p53 (Homo sapiens) (UniProt P04637); experiment: TOX21_p53_BLA_p2_ratio: Tox21 HCT-116 p53 Agonism Beta-lactamase Assay, Ratio, Phase 2 (AID 2283592)
Summary of the method: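 First, HCT116 reporter cells settle for 5 h at 37C. Next, DMSO compound solutions are pinned in (217-fold dilution) and left 16 h. Finally, CCF4-AM substrate is loaded 2 h at room temperature and the 460/530 nm ratio read.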

[6] = target: Cellular tumor antigen p53 (Homo sapiens) (UniProt P04637); experiment: TOX21_p53_BLA_p3_ratio: Tox21 HCT-116 p53 Agonism Beta-lactamase Assay, Ratio, Phase 3 (AID 2283596)
Summary of the method: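 Cells were seeded at 4000/well, rested 5 h at 37C, then dosed with DMSO compound solutions (217-fold dilution) for 16 h. CCF4-AM substrate was loaded for 2 h at room temperature, and the 460/530 nm emission ratio was fitted for gain of signal versus DMSO.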

[7] = target: Cellular tumor antigen p53 (Homo sapiens) (UniProt P04637); experiment: TOX21_p53_BLA_p5_ratio: Tox21 HCT-116 p53 Agonism Beta-lactamase Assay, Ratio, Phase 5 (AID 2283599)
Summary of the method: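 Beta-lactamase reporter ratio (blue 460 nm over green 530 nm, 405 nm excitation) after 2 h CCF4-AM loading, in HCT-116 cells exposed 16 h at 37 C to compounds pinned at 217-fold dilution. Increases relative to DMSO baseline scored.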

[8] = TOX21_p53_BLA_p2_viability: Viability Assessment in the Tox21 HCT-116 p53 Agonism Beta-lactamase Assay, Phase 2 (AID 2283591);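 also: actives lower the ATP signal meaning cytotoxicity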
Summary of the method: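 Cytotoxicity readout: CellTiter-Glo ATP luminescence, 30 min at room temperature, after the beta-lactamase read. Cells were HCT116 exposed 16 h at 37C to compounds pin-transferred at 217-fold dilution from DMSO stocks.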

[9] = TOX21_p53_BLA_p3_viability: Viability Assessment in the Tox21 HCT-116 p53 Agonism Beta-lactamase Assay, Phase 3 (AID 2283593);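 also: cells exposed to compound for 16 h before reading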
Summary of the method: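 Cellular ATP was quantified by CellTiter-Glo luminescence, read after 30 min at room temperature. Beforehand, HCT116 cells (4000/well) received compound 5 h post-seeding, 217-fold diluted from DMSO, then incubated 16 h at 37C.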

[10] = Tanguay_ZF_120hpf_MORT_legacy: (Legacy) Oregon State University Tanguay Lab 120 Hour Post-fertilization zebrafish Assay for Mortality (AID 2283633)
Experimental: Tanguay_ZF_120hpf_legacy is a whole embryo, multiplexed endpoint assay using zebrafish larvae exposed for 120 hours post fertilization on a 96-well plate.Tanguay_ZF_120hpf_MORT_legacy is one of one assay component(s) measured or calculated from the Tanguay_ZF_120hpf_legacy assay. It is designed to make measurements of embryonic mortality as detected with brightfield microscopy of developing zebrafish embryos.Data from the assay component Tanguay_ZF_120hpf_MORT_legacy was analyzed into 1 assay endpoints. This assay endpoint, Tanguay_ZF_120hpf_MORT_legacy, was analyzed in the positive analysis fitting direction relative to DMSO as the negative control and baseline of activity. […]
Zebrafish husbandry: Tropical 5D wild-type adult zebrafish were housed in at an approximate density of 1000 per 100 gallon tank at the Sinnhuber Aquatic Research Laboratory, Oregon State University, Corvallis, OR. […] At 24 hpf, embryos were assessed for photomotor response using a custom photomotor response analysis tool (PRAT) and for developmental toxicity endpoints (MO24: mortality at 24 hpf, DP: developmental progression, SM: spontaneous movement, and NC: notochord distortion). At 120 hpf, locomotor activity was measured using Viewpoint Zebralab and assessed for 18 endpoints. […] If mortality occurred for an embryo (at either 24 or 120 hpf), the non-mortality endpoints were not measured.

Measured: outcome

C=CC(=O)NCOCC(C)C
inactive: [1] | [2] | [3] | [4]

CCCCCC(CO)CCC (stereo unspecified)
inactive: [1] | [5] | [6] | [7] | [3] | [4]

C=CCOc1nc(OCC=C)nc(OCC=C)n1
inactive: [1] | [3] | [4]

CC(C)=CCC[C@](C)(O)[C@@H]1CC=C(C)CC1
inactive: [1] | [6] | [7] | [3] | [4]

C=C(C)C(=O)O[C@H]1C[C@@H]2CC[C@@]1(C)C2(C)C
inactive: [8] | [5] | [9] | [6] | [7] | [4]

CCCC/C=C\CCCCCCCCCC=O
inactive: [8] | [5] | [9] | [6] | [2] | [7] | [3] | [4]

CC(C)OP(=O)(CP(=O)(OC(C)C)OC(C)C)OC(C)C
inactive: [8] | [5] | [9] | [6] | [7] | [4]

CCCCCCCCC=O
inactive: [1] | [6] | [2] | [3]

Cc1ccc(Nc2ccc(O)c3c2C(=O)c2ccccc2C3=O)cc1
inactive: [8] | [5] | [6] | [2] | [7]

NC(=O)Nc1ccc(Cl)cc1
inactive: [1] | [6] | [4]

CN1[C@@H]2CC(OC(=O)[C@H](CO)c3ccccc3)C[C@H]1[C@@H]1O[C@@H]12 (stereo partly specified)
inactive: [5] | [9] | [6] | [2] | [7] | [3] | [4]

CCOc1ccccc1OCC
inactive: [8] | [5] | [6] | [4]

CC(C#N)(CCC(=O)O)N=NC(C)(C#N)CCC(=O)O (stereo unspecified)
inactive: [8] | [9] | [7] | [3] | [4]

CC(O)C(C)O (stereo unspecified)
inactive: [5] | [6] | [3]

O=C(O)c1ccc([N+](=O)[O-])cc1
inactive: [5] | [9] | [6] | [7] | [3] | [4] | [10]

O=C1C(c2[nH]c3ccc(S(=O)(=O)O)cc3c2O)=Nc2ccc(S(=O)(=O)O)cc21
inactive: [5] | [9] | [6] | [2] | [7] | [3] | [4]

CNCCO
inactive: [5] | [6] | [3]

CCOC(=S)SSC(=S)OCC
inactive: [5] | [9] | [6] | [2] | [7] | [3] | [4]

CN(C)CCCN
inactive: [8] | [5] | [6] | [2] | [7] | [3] | [4]

CC(C)[C@H]1CC[C@@H](C)CC1=O
inactive: [8] | [5] | [7] | [3]

O=C(O)CCSCCC(=O)O
inactive: [5] | [6] | [2] | [7] | [3] | [4]

CCC(C(=O)NC(N)=O)c1ccccc1 (stereo unspecified)
inactive: [8] | [5] | [6] | [7] | [3] | [4]

CCCCCOC(=O)CCC
inactive: [5] | [9] | [7] | [3] | [4]

CC(=O)O[C@H](CC(=O)[O-])C[N+](C)(C)C
inactive: [5] | [9] | [6] | [3]

CC(C)(C)NC(N)=O
inactive: [5] | [2] | [7] | [3] | [4]

O=C(Nc1ccccc1)c1cc([N+](=O)[O-])ccc1Cl
inactive: [5] | [6] | [2] | [7] | [3] | [4]

Nc1ccc(S(=O)(=O)O)c(N)c1
inactive: [5] | [9] | [2] | [7] | [3] | [4]

OCC(CO)(CO)COCC(CO)(CO)CO
inactive: [9] | [2] | [7] | [3] | [4]

C=CCOC(=O)CCC1CCCCC1
inactive: [9] | [6] | [7] | [4]

Cc1ccc(S)cc1
inactive: [5] | [9] | [6] | [7] | [3]

CCCC(=O)c1cc(O)c(O)cc1O
inactive: [5] | [9] | [6] | [7] | [3] | [4]

O=C(O)COCCN1CCN(C(c2ccccc2)c2ccc(Cl)cc2)CC1 (stereo unspecified)
inactive: [8] | [5] | [6] | [2] | [7] | [3] | [4]

O=C(OCc1ccccc1)C(=O)OCc1ccccc1
inactive: [5] | [6] | [7] | [4]

COC(C)CCO (stereo unspecified)
inactive: [8] | [6] | [3]
